Test results as given in PubChem BioAssay AID624483 (NMMLSC, 2012).
Out of some 360,000 compounds screened, about 11,000 (3.1%) were called active. Not shown: some 2% with an inconclusive outcome. The full list was thinned out, with actives kept by preference. A number with no mark means an inactive call. Cut-off read from the data, not from the text of the source: active = fluorescence intensity above about 16000; inconclusive = no clear call, values can overlap the other calls; inactive = below that.

assay: counter-screen for toxin protease inhibitors: compound fluorescence, primary screen, artefact control for toxin protease inhibitor project, biochemical, multiplex microsphere, HTS (AID 624483); details: compound autofluorescence counterscreen, microsphere flow cytometry; stronger effect = higher value

| Compound | fluorescence intensity |
| --- | --- |
| CCCNC(=O)C1(C)CCN(C(=O)c2ccccc2OC(F)(F)F)C1 (centres undefined) | 3700 |
| Cc1ccc(NC(=O)NC(=O)c2ccccc2)cc1F | 4110 |
| CCc1nc2ccc(C(=O)NCCNC(C)=O)cn2c1N(CC)Cc1cccc(Br)c1 | 3860 |
| COc1cc(/C=C/CNC[C@H]2O[C@@H](n3cnc(C(N)=O)n3)[C@H](O)[C@@H]2O)ccc1O | 3180 |
| CCc1nc2nc(C)c(NS(=O)(=O)c3ccc4c(c3)CCCC4)c(=O)n2[nH]1 | 4030 |
| CCOC(=O)c1cc(C)sc1NC(=O)C1CCC1 | 20200 (active) |
| CCC(C)C(CO)NC(=O)/C=C/[C@H]1O[C@@H](n2cnc3c(NC(=O)c4ccccc4)ncnc32)[C@H](O)[C@@H]1O (some centres undefined) | 4240 |
| COc1ccc(N(CC(=O)N2CCCCCC2)S(=O)(=O)c2ccccc2)cc1 | 5240 |
| CC1(C)Cc2ccccc2-c2nc(CN3CCOCC3)[nH]c(=O)c21 | 22300 (active) |
| Cc1ccc2nc(-c3ccccc3)c(CC3CCCCC3)n2c1 | 8550 |
| O=C(COc1ccccc1Cl)N1N=C(c2cccs2)CC1c1ccco1 (centres undefined) | 3750 |
| CC(C)(C)OC(=O)N(Cc1ccccc1)Cc1ccc(OCc2cccc(NC(=O)c3ccccc3)c2)cc1 | 3640 |
| CCNC(=O)C1(C)CCCN(Cc2noc(-c3ccccc3OC)n2)C1 (centres undefined) | 3700 |
| Nc1ncnc2c1ncn2[C@@H]1O[C@H](CNC(=O)[C@H](N)Cc2cccnc2)[C@@H](O)[C@H]1O | 6300 |
| CCn1c(SCC(=O)NCC2CCCO2)nc2cc(S(=O)(=O)N3CCCCC3)ccc21 (centres undefined) | 3450 |
| CCOC(=O)C1=C(CC)OC(N)=C(C#N)C1c1ccc(F)cc1F (centres undefined) | 2060 |
| Nc1nc(SCc2cccc(Br)c2)n[nH]1 | 3680 |
| O=C1/C(=C/c2ccc3c(c2)OCO3)Oc2cc(OCC(=O)N3CC(O)C[C@H]3C(=O)O)ccc21 (some centres undefined) | 5670 |
| Cc1nc(C(=O)Nc2ccc(Cl)cc2)sc1C1(C)CC(c2ccccc2)=NO1 (centres undefined) | 3390 |
| CC1(C(=O)NS(=O)(=O)c2cccc(F)c2)CCN1C(=O)Cc1ccc(Cl)cc1Cl (centres undefined) | 3750 |
| COc1ccc(CN2CN(C(C)C)CSC2=S)cc1 | 24500 (active) |
| CCCOc1ccc(-c2nc(N)n[nH]2)cc1 | 16700 (active) |
| CCc1nc2c(OCc3cccc(OC)c3)cccn2c1N(C)C(=O)C(C)C | 4100 |
| O=C(CN1CCOCC1)N1CCCc2c1c(=O)oc1ccc(OCc3ccccc3)cc21 | 22500 (active) |

| Compound | fluorescence intensity |
| --- | --- |
| CCOC(=O)C1CCCN(C(=O)c2cccc3ccccc23)CC1 (centres undefined) | 3960 |
| CN1CCN(C(=O)N2c3ccccc3CCc3ccccc32)CC1 | 4530 |
| CCOC(=O)c1ccc(N2C(=O)CC(N3CCC(C(=O)OCC)CC3)C2=O)cc1 (centres undefined) | 2510 |
| O=C(Nc1ccccc1)c1ccccc1NC(=O)C(F)(F)F | 9920 |
| CC(NCCc1ccc(S(N)(=O)=O)cc1)C(=O)NCc1ccccc1 (centres undefined) | 3370 |
| OC[C@@H]1CN(Cc2cccs2)C[C@H](n2cnc3c(Nc4ccccc4)ncnc32)O1 | 2850 |
| CCOCCn1c(C(C)C)nc2ccccc21 | 3860 |
| COc1ccc(CN2CC(C(=O)NC3CCCCC3)CC2=O)cc1 (centres undefined) | 4380 |
| Cc1ccc(C(O)c2ncc(-c3ccccc3F)[nH]2)cc1F (centres undefined) | 3620 |
| CCCCc1cc(=O)oc2cc(C)cc(OCc3nn[nH]n3)c12 | 2630 |
| COCCNc1ncnc2c1ncn2[C@H]1CN(CCN2CCOCC2)C[C@@H](CO)O1 | 3590 |
| CCOC(=O)C1(C(F)(F)F)N=C(N(C)C)OC(N(C)C)=N1 | 2190 |
| CC(C)CNC(=O)C1(C)CCCN1C(=O)CSc1ccccc1 (centres undefined) | 3520 |
| O=C(O)c1cccnc1Sc1ncnc2sc3c(c12)CCC3 | 4510 |
| CCCCN(CCCC)CCNC(=O)CN1C(=O)COc2ccc(S(=O)(=O)N3CCOCC3)cc21 | 5470 |
| O=C1c2cccc3c([N+](=O)[O-])ccc(c23)C(=O)N1CC1CCCO1 (centres undefined) | 3530 |
| CCC(=NCCCO)c1c(O)n(-c2ccc(OC)cc2)c(=O)[nH]c1=O | 3280 |
| NS(=O)(=O)c1ccc(CCNC(=O)c2ccc(Cl)c(S(=O)(=O)N3CCCCCC3)c2)cc1 | 4250 |
| Fc1ccc(-n2c(Cc3ccccc3)nnc2SCc2nc(-c3ccc(Cl)cc3)no2)cc1 | 25000 (active) |
| C[C@H](NC(=O)OC(C)(C)C)c1nnc(SCC(=O)Nc2ccc(Br)cc2)o1 | 16800 (active) |
| CCCCn1nc(C(=O)N2CCc3ccccc32)c2ccccc2c1=O | 23400 (active) |
| COc1ccc(-c2cc3ccc(OCc4nn[nH]n4)cc3oc2=O)cc1 | 24000 (active) |
| O=C(O)CCC(=O)N(Cc1cccs1)Cc1cccs1 | 9340 |
| COCCNC(=O)c1ccc(Cn2c(SCC(=O)NCC3CCCO3)nc3ccc(Br)cc3c2=O)cc1 (centres undefined) | 5480 |

| Compound | fluorescence intensity |
| --- | --- |
| CC1(C)CC(CCC(=O)Nc2ccccc2Cl)C(=O)O1 (centres undefined) | 23100 (active) |
| CCCc1c(-c2ccccc2F)ncn1Cc1ccccc1OC | 6360 |
| c1ccc(Cc2c(-c3ccco3)nc3c4ccccc4ccn23)cc1 | 4810 |
| O=C(CSc1nnc(-c2ccc(NS(=O)(=O)c3ccccc3)cc2)o1)NCC1CCCO1 (centres undefined) | 3540 |
| CCCN(CCC)c1nc2c(C)cccn2c(=O)c1/C=C1/SC(=S)N(Cc2ccco2)C1=O | 25600 (active) |
| O=C(Nc1ccc2sc3ccccc3c(=O)c2c1)c1ccccc1Cl | 2540 |
| CCCc1cc(=O)oc2c(C)c(OCC(=O)Nc3ccccn3)ccc12 | 4420 |
| CCCN1Cc2cccc(C(=O)NCc3ccccc3)c2C1=O | 16800 (active) |
| N#Cc1ccc(C(=O)Nc2nc(-c3cccs3)c(C(=O)C(F)(F)F)s2)cc1 | 4970 |
| Cc1ccc(S(=O)(=O)NCC(=O)N(CC(=O)NC(C)(C)C)Cc2cccs2)cc1 | 23500 (active) |
| O=CNc1cc(-c2ccc(C(=O)N3CCOCC3)cc2)cn2c(-c3ccc(F)cc3)cnc12 | 4100 |
| COc1ccc(C)cc1NC(=O)c1ccc(-c2ccc(C(C)=O)cc2)o1 | 3980 |
| CN(CC#CCC(c1ccccc1)c1ccccc1)C(C)(C)C | 13300 |
| COc1ccc(-c2cc3nc(NCCOc4ccccc4)ccn3n2)cc1 | 4480 |
| Cc1ccc2c(c1)N(CC(=O)N1CCCc3ccccc31)C(=O)C(C)O2 (centres undefined) | 22200 (active) |
| CC(Oc1ccc2c(-c3ccccc3)cc(=O)oc2c1)C(=O)NC(Cc1c[nH]c2ccccc12)C(=O)O (centres undefined) | 3610 |
| Cc1noc(C)c1COc1cccc(C(=O)Nc2cccnc2)c1 | 4200 |
| O=C1c2ccccc2C(O)N1Cc1ccccc1 (centres undefined) | 11200 |
| CCOC(=O)C1C(c2ccc(OC)c(OC)c2)c2c([nH][nH]c2=O)CC1(C)O (centres undefined) | 4630 |
| CCOC(=O)c1ccc(N2C(=O)CC(N3CCN(C(=O)c4ccccc4)CC3)C2=O)cc1 (centres undefined) | 2610 |
| COc1ccc(CC(=O)Nc2c(C(N)=O)oc3ccccc23)cc1 | 6330 |
| Cc1cccc(-n2ncc(C#N)c2-n2cccc2)c1 | 19100 (active) |
| O=C(c1cccs1)N1CCCC(c2nc(-c3ccc(F)cc3)no2)C1 (centres undefined) | 11100 |
| COc1ccc(C(=O)NC(=S)Nc2ccccc2N2CCN(S(C)(=O)=O)CC2)cc1OC | 22100 (active) |

| Compound | fluorescence intensity |
| --- | --- |
| O=c1onc(-c2c(F)cccc2F)n1-c1ccccc1Cl | 4210 |
| Nn1c(Cc2cccc3ccccc23)nnc1SCC(=O)N1CC(=O)Nc2ccccc21 | 3230 |
| O=C(Nc1ccc(N2CCN(C(=O)C3CC3)CC2)cc1)c1cccs1 | 2520 |
| COc1ccc(Cl)cc1NC(=O)CN(C)C(=O)CNC(=O)C12CC3CC(CC(C3)C1)C2 | 22500 (active) |
| CCOC(=O)C1=CCC2C(=O)N(Cc3ccccc3)C(=O)C12 (centres undefined) | 4910 |
| C=C(C)CSc1nnc(-c2ccc(C)cc2)n1N | 9220 |
| COc1ccccc1NC(=O)CSc1nc2sc(C)c(C)c2c(=O)n1Cc1ccco1 | 22300 (active) |
| COC(=O)c1ccc2nc(-c3ccc(F)cc3)c(Cc3ccc(C)cc3)n2c1 | 7460 |
| COc1ccc(-c2cc(C(=O)N3CCN(c4ccc(F)cc4)CC3)no2)cc1 | 6330 |
| Cc1cc(/C=N/NC(N)=O)c(C)n1C1CCCCC1 | 5160 |
| COc1ccc(-c2coc3c(C(=O)NC(C)C)cccc23)c(C)c1 | 3850 |
| Cc1ccc(Cn2cc(CN3CC(N4CCN(C)CC4)CS3(=O)=O)nn2)cc1 (centres undefined) | 5630 |
| O=C(Nc1sc2c(c1-c1nc3ccccc3[nH]1)CCCC2)C1CC1 | 3170 |
| Cc1c(NC(=O)c2coc(=O)c(Br)c2)c(=O)n(-c2ccccc2)n1C | 2950 |
| CCc1ccc(OC2(C)CCN(CCOc3ccc(C)cc3)C2)cc1 (centres undefined) | 3880 |
| COc1ccc(NS(=O)(=O)c2ccc(C(=O)Nc3c(C)n(C)n(-c4ccccc4)c3=O)cc2)cc1 | 2940 |
| O=C(CCC(=O)NNc1nc2ccccc2c2nc(-c3ccccc3)nn12)NCCCN1CCCC1=O | 2420 |
| CCOC(=O)c1cnc2c(c(C)nn2CC)c1Cl | 4390 |
| CCCCCCNC(=O)CSc1nccn1Cc1ccccc1 | 9260 |
| Cc1cc(S(=O)(=O)NCc2ccccn2)c(Cl)cc1Cl | 3790 |
| CC1CCN(S(=O)(=O)c2ccc(S(=O)(=O)NCc3cccnc3)cc2)CC1 | 4180 |
| OC[C@@H]1CN(Cc2ccc(-c3ccccc3)cc2)C[C@H](n2cnc3c(NC4CCCC4)ncnc32)O1 | 3740 |
